Assay outcomes: PubChem BioAssay, several laboratories
CYP2C19 act = increases human CYP2C19 enzyme activity | recombinant CYP2C19, luciferin-H EGE luminescence; stronger effect = higher value; 0 = fully inhibited enzyme, 1 = untreated enzyme | activation factor at 5 µM | 96,000 tested, under 10 active;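 active means activation factor of at least 2 at 5 µM in the primary screen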
CYP2C9 inhib = inhibitors of human CYP2C9 | P11712 | CYP2C9 Supersomes, luciferin-H conversion, luminescence | inhibition, % at 5 µM | 20% of 96,000 active | AID 777;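 active means blocking of liver enzyme CYP2C9 beyond about 50% at 5 µM, limit read from the data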
Target sequence (P11712 whole entry, looked up): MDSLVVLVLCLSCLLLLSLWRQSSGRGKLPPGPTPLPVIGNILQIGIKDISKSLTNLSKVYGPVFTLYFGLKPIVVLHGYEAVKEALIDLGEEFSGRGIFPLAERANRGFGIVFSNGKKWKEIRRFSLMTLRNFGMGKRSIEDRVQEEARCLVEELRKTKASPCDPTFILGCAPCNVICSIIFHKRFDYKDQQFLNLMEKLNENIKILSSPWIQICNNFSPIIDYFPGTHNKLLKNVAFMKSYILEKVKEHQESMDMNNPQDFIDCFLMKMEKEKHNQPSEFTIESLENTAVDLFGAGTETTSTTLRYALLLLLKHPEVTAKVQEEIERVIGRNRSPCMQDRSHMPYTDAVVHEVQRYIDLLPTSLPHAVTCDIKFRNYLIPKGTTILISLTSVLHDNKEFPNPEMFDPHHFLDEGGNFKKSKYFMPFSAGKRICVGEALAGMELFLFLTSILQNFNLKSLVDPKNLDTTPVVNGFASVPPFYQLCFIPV
Cav32 inh = inhibitors of human Cav3.2 T-type calcium channel; O95180; Cav3.2-expressing cells, Fluo-4 calcium fluorescence FDSS; stronger effect = lower value; B-score at 10 µM; 4% of 100,000 active; AID 449739;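 active means single-dose well whose peak fluorescence ratio is a statistical outlier from its plate by either plate-standardised score or position-corrected B-score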
CYP2C9 act = activators of human CYP2C9; P11712; recombinant CYP2C9, luciferin-H conversion, luminescence; stronger effect = higher value; factor 1 = untreated enzyme, 0 = blocked; activation factor at 5 µM; 1.4% of 96,000 active;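 active means activation factor of 2 or more for CYP2C9 at a 5 µM dose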
CYP2C19 inhib = human CYP2C19 inhibition; CYP2C19 Supersomes, luciferin-H EGE luminescence, 30 min; inhibition, % at 5 µM; 21% of 96,000 active; AID 778;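 active means CYP2C19 inhibition above a set limit at 5 µM in the primary screen, cut at about 50% in these data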
Numbers stand for hits; – = inactive; · = no result given. A selection: hits, their analogues and other compounds. The true share with any hit is near 27%.

SMILES | CYP2C19 act | CYP2C9 inhib | Cav32 inh | CYP2C9 act | CYP2C19 inhib
COc1cc(NC(=O)C2CCN(S(=O)(=O)c3ccc(Cl)cc3)CC2)ccc1-n1cnnn1 | – | – | – | – | –
COc1ccc(OC)c(NC(=S)NCCC(c2ccccc2)c2ccccc2)c1 | · | · | -7.8 | · | ·
CCOC(=O)c1c(NC(=O)CCc2ccc(CC)o2)sc(C)c1C | – | – | -4.5 | – | –
Cc1ccc2c(c1)N(CC(=O)OC(CC(C)C)C(=O)NC1CCCC1)C(=O)CO2 (stereo not given) | – | 62.9 | – | – | 68.9
COc1ccc(CNC(=S)Nc2cccc(C)c2)cc1 | – | – | – | – | 81.4
COc1ccc(NC(=O)C2CCCCN2N)cc1OCC(C)C (stereo not given) | – | – | – | – | 93.7
Cc1ccc2cc(C(c3nnnn3C3CCCC3)N(Cc3ccco3)Cc3cccs3)c(=O)[nH]c2c1 (stereo not given) | – | – | – | – | –
CC(=O)N1N=C(c2ccncc2)OC12CCCCCC2 | · | · | – | · | ·
CCOC(=O)CC1=C(C(=O)OCC)C(c2cccnc2)C(C#N)=C(N)O1 (stereo not given) | – | – | – | – | 56.4
COc1ccc(C2C(C#N)=C(N)OC3=C2C(=O)CC(C)C3)c(OC)c1OC (stereo not given) | – | 58 | – | – | –
COc1ccc(N(C(=O)c2ccc(F)cc2)C2=CC3CCC(C2)N3C)cc1 (stereo not given) | – | – | – | – | –
O=S(=O)(c1ccc(Cl)c(C(F)(F)F)c1)N1CCN(CC(O)COCC2CCCO2)CC1 (stereo not given) | – | – | – | 2 | –
Clc1cc(Sc2ccc(Br)cc2)nnc1-c1ccccc1 | – | 67.6 | -5.29 | – | 53.8
CN(CC(=O)Nc1ccccc1N1CCOCC1)S(=O)(=O)c1ccc(Cl)cc1 | – | – | – | – | –
CCOc1cc(C=O)ccc1OCCSc1ccc(Cl)cc1 | – | 81 | – | – | –
CCOC(=O)c1ccccc1NC(=O)CSc1nnc(COc2ccccc2C)n1C | – | – | -4.64 | – | –
O=C(c1ccccc1)N1CCN(CC2CC=CCC2)CC1 (stereo not given) | – | 78 | – | – | 57
CCOC(=O)Nc1ccc2c(c1)N(C(=O)CCN1CCN(CCO)CC1)c1ccccc1S2 | · | · | – | · | ·
CCOc1ccc(C(=O)N/N=C/c2ccc(-c3ccc(S(=O)(=O)Nc4ncccn4)cc3)o2)cc1 | – | 72.1 | – | – | –
Cc1cccc(C)c1OCC(=O)Nc1cccc(NC(=O)c2ccco2)c1 | · | · | -4.8 | · | ·
CCCCCn1c(=O)[nH]c2cc(C(=O)NCCN(CC)CC)ccc2c1=O | – | – | – | – | –
O=C(COc1ccccc1)Nc1ccc(S(=O)(=O)N2CCCCCC2)cc1 | – | – | – | – | –
O=C(NC1CCCCC1)N(Cc1cc2cc3c(cc2[nH]c1=O)OCCO3)C1CCCCC1 | – | 75.1 | – | – | –
Cc1nc2ccccc2n1S(=O)(=O)c1ccc(S(=O)(=O)N2CCCCCC2)cc1 | – | – | – | – | –
CCCCn1c(SCC(=O)Nc2nnc(C)s2)nnc1-c1ccoc1C | – | 81 | – | – | –
SMILES | CYP2C19 act | CYP2C9 inhib | Cav32 inh | CYP2C9 act | CYP2C19 inhib
NC(=O)C1(N2CCCCC2)CCN(C(=O)Nc2ccccc2C(F)(F)F)CC1 | · | · | – | · | ·
Cn1cc(Cl)c(C(=O)NC2CCCCCC2)n1 | – | – | – | – | 67.4
COc1ccc(NC(=O)CN(C2CCCCC2)S(C)(=O)=O)cc1OC | – | – | – | – | 50
COC(=O)C1CCN(c2cc(=O)n(-c3ccc(OC)cc3)c(=O)[nH]2)CC1 | – | – | – | – | –
O=C(NCc1cccnc1)c1ccc(Cl)c(Cl)c1 | – | – | – | – | 75
COC(=O)C(Cc1ccccc1)NS(=O)(=O)c1ccc(F)cc1Br (stereo not given) | · | · | – | · | ·
CC1(c2ccccc2)NC(=O)N(CC(=O)Nc2cccc(C#N)c2)C1=O (stereo not given) | – | 73 | – | – | –
CC(C)CNC(=O)CSc1nc(-c2cccs2)cc(C(F)(F)F)n1 | · | · | – | · | ·
CCCCCCCCCCCCN1[C@@H](CC(=O)O)c2cc(F)ccc2S1(=O)=O | · | · | – | · | ·
COC(=O)c1ccc(-n2nnnc2SCC(=O)N2CCCCC2)cc1 | – | 55.1 | – | – | –
Cc1ccc(-n2c(Cc3ccccc3)nnc2SCC(=O)NNC(=O)Cc2ccccc2)cc1 | – | – | -5.72 | – | –
CCN1/C(=C(\O)c2ccccc2)C(=O)c2ccccc2S1(=O)=O | – | – | -3.8 | – | –
COc1ccc(NC(=O)c2cc(C(C)C)on2)cc1OC | – | – | – | – | –
CCCCCn1c(=O)[nH]c2cc(C(=O)NCc3ccco3)ccc2c1=O | – | – | – | – | –
CCOc1ccc(-c2noc(-c3ccncc3)n2)cc1OCC | – | 80 | – | – | 70
CCCCn1cnc2c(cnn2-c2ccc(F)cc2)c1=O | – | 56.0 | – | – | –
NC(=O)CSCc1c(Cl)cccc1Cl | – | – | – | – | –
Cc1cc(C(=O)OCC(=O)N(C)C2CCS(=O)(=O)C2)c(C)n1-c1ccccc1 (stereo not given) | – | – | – | – | –
CCCn1c(CCC(=O)Nc2ccccc2Cc2ccccc2)nc2cc(S(=O)(=O)N3CCOCC3)ccc21 | – | 75.3 | -9.59 | – | –
O=C(Nc1ccc(NC(=O)C2CC2)nc1)c1cccnc1 | – | – | – | – | –
COc1ccc(C)cc1S(=O)(=O)Nc1ccccc1 | – | – | – | – | –
NC(=O)c1ccccc1N/C=C/C(=O)c1ccccc1 | – | – | – | – | 74
Cc1cc(C)c(C)c(/C=C(/C#N)C(N)=S)c1C | – | 65 | – | – | –
Cc1[nH]c2ccccc2c1C(O)CN1CCN(c2cccc(C(F)(F)F)c2)CC1 (stereo not given) | – | – | – | – | –
COc1cccc(-n2cnnn2)c1 | – | – | – | – | –
SMILES | CYP2C19 act | CYP2C9 inhib | Cav32 inh | CYP2C9 act | CYP2C19 inhib
CC1(C)NC(=O)N(CC(O)CN2CCCC2)C1=O (stereo not given) | – | – | – | – | –
CCOC(=O)N1CCN(C(=O)Nc2ccccc2Cl)CC1 | – | – | – | – | –
Cc1c(C(=O)Nc2ccc3c(c2)OCCO3)sc2nc(-c3ccccc3)cn12 | · | · | – | · | ·
Cc1ccc(NC(=O)CN(c2ccccc2)S(=O)(=O)N(C)C)cc1C | · | · | -3.6 | · | ·
CCCC/C(O)=C1\C(=O)CC(C)(C)CC1=Nc1ccc(OC)cc1 | – | – | – | – | 56.6
CN1CCc2c(C#N)c(N3CCCCC3)nc(N3CCOCC3)c2C1 | · | · | – | · | ·
Cc1c(Cl)ccc2c1NC(=O)[C@]21N[C@@H](Cc2ccccc2)[C@H]2C(=O)N(c3ccc(F)cc3)C(=O)[C@H]21 | – | – | – | – | –
